Laboratory results taken from PubChem BioAssay AID2284359 (EPA ToxCast).
Records with an inconclusive call do not appear. Activity calls are given as the source filed them. Rule for the calls: active = hit-call score of the fitted dose curve at least 0.9, where 1 is the maximum; inconclusive = response in the unintended direction; inactive = score below 0.9.

experiment: ATG_M_06_EcoTox2: Attagene TRANS-FACTORIAL EcoTox-2 HepG2 Assay for M06 Transcription Factor (Internal Marker)
Description: ATG_EcoTox2 is a cell-based, multiplexed assay created by modifying the existing Attagene TRANS-FACTORIAL system to include a panel of nuclear receptors from some or all the following species: human (Homo sapiens), african clawed frog (Xenopus laevis), rainbow trout (Oncorhynchus mykiss), japanese medaka (Oryzias latipes), and zebrafish (Danio rerio). The ECOTOX2-FACTORIAL format uses HepG2, a human liver cell line, with measurements taken at 24 hours after chemical dosing in a 24-well plate. ATG_M_06_EcoTox2 is one of 29 assay components calculated in the ATG_EcoTox2 assay. It is designed to make measurements of mRNA induction, a form of inducible reporter, as detected with fluorescence intensity signals by Reverse transcription polymerase chain reaction (RT-PCR) and Capillary electrophoresis technology.The assay endpoint ATG_M_06_EcoTox2 was analyzed in the positive analysis fitting direction relative to DMSO as the negative control and baseline of activity. Using a type of inducible reporter, measures of mRNA for gain-of-signal activity can be used to understand the background control at the transcription factor-level as they relate to the gene. Furthermore, this assay endpoint can be referred to as a secondary readout, because this assay has produced multiple assay endpoints where this one serves a background control function. To generalize the intended target to other relatable targets, this assay endpoint is annotated to the background measurement intended target family, where the subfamily is internal marker.
Human liver HepG2 cells are transiently transfected with multiple reporter transcription units (MRTUs) in 6-well plates using FuGene 6 reagent (Roche; 3 ml FuGene/1 mg DNA). The MRTU constructs are regulated by a cis-regulating element (promoter). Each RTU expresses a GAL4-UAS that regulates the transcription of a nearby target reporter gene sequence. A major difference between the CIS and TRANS system is that in CIS activities of endogenous TFs are measured, whereas the TRANS assay evaluates changes in activities of exogenous, chimeric NR-Gal4 proteins. […] At the end of 24 hour incubation, total RNA was isolated using TriZol reagent (Invitrogen). The isolated RNA is then reverse-transcribed using oligo(dT) primer and Mo-MLV reverse transcriptase (Invitrogen) with DNAse I (Ambion) treatment for 30 min. The one-tenth of the produced cDNA was amplified by PCR using Taq DNA polymerase (Invitrogen) and two reporter sequence-specific primers. The PCR products were fluorescently labeled by primer extension with 6-arboxyfluorescein (6-FAM) 5'-labeled reporter sequence-specific primer (2 min at 95 C, 20 s at 68 C and 10 min at 72 C) and these products were digested with 5U of HpaI (New England Biolabs) for 2h at 37 C. The fragments were purified using Qiaquick PCR columns (Qiagen), analyzed on an ABI 3130xL genetic analyzer (Applied Biosystems) with peak positions identified by using a set of X-rhodamine (ROX)-labeled MapMarker1000 molecular weight standards (BioVentures). The raw capillary electrophoresis data was processed using Attagraph software (Attagene).

**Q.** With `C[C@]12C=CC(=O)C=C1CC[C@@H]1[C@@H]2C(=O)C[C@@]2(C)[C@H]1CC[C@]2(O)C(=O)CO` as the compound, how does the outcome read?
**A.** The outcome was “inactive”.

**Q.** Which outcome does the source give for `C=C(c1ccc(C(=O)O)cc1)c1cc2c(cc1C)C(C)(C)CCC2(C)C` here?
**A.** The outcome was “inactive”.

**Q.** With `Cc1nc(-c2ccc(C(F)(F)F)cc2)sc1C(=O)NCc1ccc(OC(C)(C)C(=O)O)cc1` as the compound, how does the outcome read?
**A.** The outcome was “inactive”.

**Q.** For `CC(C)(Oc1ccc(Cl)cc1)C(=O)O`, which outcome is on record?
**A.** The outcome was “inactive”.

**Q.** Which outcome does the source give for `Cc1c(C)c2c(c(C)c1O)CCC(C)(COc1ccc(CC3SC(=O)NC3=O)cc1)O2` (stereo unspecified) here?
**A.** The outcome was “inactive”.

**Q.** Which outcome does the source give for `CN(CCOc1ccc(CC2SC(=O)NC2=O)cc1)c1ccccn1` (stereo unspecified) here?
**A.** Its outcome is “inactive”.

**Q.** Which outcome does the source give for `Cc1cccc(Nc2cc(Cl)nc(SCC(=O)O)n2)c1C` here?
**A.** The outcome was “inactive”.

**Q.** For `CC(c1cc2ccccc2s1)N(O)C(N)=O` (stereo unspecified), which outcome is on record?
**A.** The outcome was “inactive”.

**Q.** Which outcome does the source give for `CC(C)(Oc1ccc(C2CC2(Cl)Cl)cc1)C(=O)O` (stereo unspecified) here?
**A.** Its outcome is “inactive”.

**Q.** Which outcome does the source give for `CC(C)(Oc1ccc(CCNC(=O)c2ccc(Cl)cc2)cc1)C(=O)O` here?
**A.** The outcome was “inactive”.

**Q.** For `CC(C)OC(=O)C(C)(C)Oc1ccc(C(=O)c2ccc(Cl)cc2)cc1`, which outcome is on record?
**A.** The outcome was “inactive”.
